From PubChem BioAssay (Tox21)
Several values for one entry are separate records, joined by “and”; a condition that tells them apart may be missing. Equal values may be shown once. Results filed as inconclusive are left out. A call without a number means that no potency is given here. Activity calls are given as the source filed them. Unless noted, calls come from the whole dose curve; as a rule, active = well fitted curve in the direction sought with a large enough effect in the repeat runs; inconclusive = weak or mixed curves; inactive = no such curve, though single readings can be large; an effect the other way counts as inactive or inconclusive.

Assays:
[1] = molecular target: Aryl hydrocarbon receptor (Homo sapiens) (UniProt P35869); experiment: qHTS assay to identify small molecule that activate the aryl hydrocarbon receptor (AhR) signaling pathway (AID 743085); note: nearly all actives have a fitted effect of over 15% in size; note: potency is the fitted concentration of half-maximal effect;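 for activation: HG2L7.5c1 human HepG2 liver cells with stably integrated DRE-driven firefly reporter; series mostly up to about 70 µM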
In short: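 Steps: seed HepG2-AhR-luc cells; allow 5 h at 37C; pin-transfer test compound or vehicle; incubate 24 h at 37C; add viability dye (30 min, 37C) and read fluorescence; add luciferase substrate (30 min, RT) and read luminescence.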

[2] = qHTS assay to identify small molecule that activate the aryl hydrocarbon receptor (AhR) signaling pathway - cell viability counter screen (AID 743086); note: nearly all actives have a fitted effect of over 45% in size; note: potency is the fitted concentration of half-maximal effect
In short: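 HepG2-AhR-luc (HG2L7.5c1) cells, 4000/well, were preincubated 5 h at 37C, exposed to compound in qHTS format for 24 hr at 37C, then given CellTiter-Fluor for 30 min; viability was read as fluorescence in the reporter wells.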

[3] = molecular target: Peroxisome proliferator-activated receptor gamma (Homo sapiens) (UniProt P37231); experiment: qHTS assay to identify small molecule agonists of the peroxisome proliferator-activated receptor gamma (PPARg) signaling pathway (AID 743094; active = well fitted activation curve with a large enough effect in the signal ratio in the repeat runs, not every such curve was filed as active; the % refers to the signal ratio)
In short: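 Agonist activity was taken from a beta-lactamase reporter (FRET substrate, 1 h at room temperature) in HEK293H cells carrying a PPARg UAS-bla construct. Compounds in DMSO were incubated 17 h at 37C after a 5 h cell pre-incubation.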

[4] = molecular target: Peroxisome proliferator-activated receptor gamma (Homo sapiens) (UniProt P37231); experiment: qHTS assay to identify small molecule antagonists of the peroxisome proliferator-activated receptor gamma (PPARg) signaling pathway (AID 743191; calls by dose curve; note: nearly all actives have a fitted effect of over 30% in size; note: potency is the fitted concentration of half-maximal effect)
In short: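 GeneBLAzer PPARg UAS-bla HEK293H cells carrying a UAS-driven beta-lactamase reporter were plated at 3000 cells/well, preincubated 5 h at 37C, then given compound for 17 h at 37C; LiveBLAzer B/G FRET substrate was read after 1 h at room temperature.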

[5] = qHTS assay to identify small molecule antagonists of the peroxisome proliferator-activated receptor gamma (PPARg) signaling pathway - cell viability counter screen (AID 743194); conditions: Potency: co-treated with 50 nM rosiglitazone; note: nearly all actives have a fitted effect of over 55% in size
In short: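 PPARg-UAS-bla HEK293H cells were plated, rested 5 h at 37 C, then treated with compounds plus rosiglitazone (50 nM final) for 17 h at 37 C; viability was then read by CellTiter-Glo luminescence after 30 min at room temperature.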

[6] = qHTS assay for small molecule agonists of the antioxidant response element (ARE) signaling pathway (AID 743202; active = well fitted activation curve with a large enough effect in the signal ratio in the repeat runs, not every such curve was filed as active; the % refers to the signal ratio)
In short: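 Steps: seed ARE-bla HepG2 cells (2,000/well); incubate 5 h at 37 C; add compounds by pin tool; incubate 16 h at 37 C; add FRET substrate; read fluorescence after 2 h at RT.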

[7] = qHTS assay for small molecule agonists of the antioxidant response element (ARE) signaling pathway - cell viability counter screen (AID 743203; calls by dose curve; note: nearly all actives have a fitted effect of over 55% in size)
In short: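 Viability counter screen: CellTiter-Glo luminescence, read after 30 min at room temperature, in ARE-bla HepG2 wells. Compound exposure lasted 16 h at 37C/5% CO2, following a 5 h pre-incubation of the cells after plating.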

[8] = qHTS assay for small molecule activators of the heat shock response signaling pathway - cell viability counter screen (AID 743209); note: nearly all actives have a fitted effect of over 50% in size
In short: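 Cytotoxicity counter screen run in the same wells as the heat-shock bla reporter assay: HeLa HSE-bla cells, 5 h compound exposure at 37 C, viability read by CellTiter-Glo luminescence.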

[9] = qHTS assay for small molecule activators of the heat shock response signaling pathway (AID 743210; active = well fitted activation curve with a large enough effect in the signal ratio in the repeat runs, with a control signal flat, not every such curve was filed as active; the % refers to the signal ratio;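 note: HeLa cells with beta-lactamase reporter driven by heat shock elements; series mostly up to about 63 µM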)
In short: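 Activation of heat shock element-controlled beta-lactamase expression is measured in HeLa cells by LiveBLAzer FRET fluorescence, with compound exposure lasting 5 h at 37 C and substrate loading 2.5 h at room temperature.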

[10] = qHTS assay to identify small molecule agonists of the peroxisome proliferator-activated receptor delta (PPARd) signaling pathway - cell viability counter screen (AID 743211); note: nearly all actives have a fitted effect of over 55% in size; note: potency is the fitted concentration of half-maximal effect
In short: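 Viability of GeneBLAzer PPARd UAS-bla HEK293H cells was assessed after 17 h compound incubation at 37C, using CellTiter-Glo reagent added after the reporter read and luminescence recorded 30 min later.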

[11] = molecular target: Peroxisome proliferator-activated receptor delta (Homo sapiens) (UniProt Q03181); experiment: qHTS assay to identify small molecule agonists of the peroxisome proliferator-activated receptor delta (PPARd) signaling pathway (AID 743212; calls by dose curve)
In short: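 Cells expressing a UAS-driven beta-lactamase reporter (PPARd-bla HEK293H) were given test compounds after a 5 h settle and kept at 37 C. Reporter activity was then measured as FRET fluorescence using LiveBLAzer B/G substrate.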

[12] = qHTS assay to identify small molecule antagonists of the peroxisome proliferator-activated receptor delta (PPARd) signaling pathway - cell viability counter screen (AID 743213); note: nearly all actives have a fitted effect of over 50% in size; note: potency is the fitted concentration of half-maximal effect
In short: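 HEK293H PPARd UAS-bla cells, 5 h pre-incubation, compound + L165041 300 nM final, 17 h 37 C; B/G FRET substrate 2 h RT; then CellTiter-Glo 30 min RT, luminescence.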

[13] = molecular target: Peroxisome proliferator-activated receptor delta (Homo sapiens) (UniProt Q03181); experiment: qHTS assay to identify small molecule antagonists of the peroxisome proliferator-activated receptor delta (PPARd) signaling pathway (AID 743215; active = well fitted inhibition curve with a large enough effect in the signal ratio in the repeat runs, not every such curve was filed as active; the % refers to the signal ratio;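 note: cells stimulated with agonist L165041 at 300 nM final during compound exposure; series mostly up to about 62 µM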)
In short: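 Agonist L165041 (300 nM final) added with compound to PPARd-bla HEK293H UAS-bla reporter cells; 17 h incubation at 37 C. Read-out: LiveBLAzer FRET substrate, 2 h at room temperature, fluorescence intensity.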

[14] = molecular target: Bile acid receptor (Homo sapiens) (UniProt Q96RI1); experiment: qHTS assay to identify small molecule antagonists of the farnesoid-X-receptor (FXR) signaling pathway (AID 743217; active = well fitted inhibition curve with a large enough effect in the signal ratio in the repeat runs, not every such curve was filed as active; the % refers to the signal ratio; note: potency is the fitted concentration of half-maximal effect)
In short: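 Antagonist mode: chenodeoxycholic acid at 50 uM final stimulates a UAS-driven beta-lactamase reporter in HEK 293T FXR-bla cells during 16 h, 37C compound exposure. Read-out is FRET substrate fluorescence after 2 h at room temperature.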

[15] = qHTS assay to identify small molecule agonists of the farnesoid-X-receptor (FXR) signaling pathway - cell viability counter screen (AID 743218); note: nearly all actives have a fitted effect of over 45% in size
In short: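 Viability counter screen in the same wells: CellTiter-Glo luminescence, 30 min room-temperature incubation, measured after the beta-lactamase read. Cells were GeneBLAzer FXR-UAS-bla HEK 293T, compound-treated 16 h at 37C.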

[16] = molecular target: Bile acid receptor (Homo sapiens) (UniProt Q96RI1); experiment: qHTS assay to identify small molecule agonists of the farnesoid-X-receptor (FXR) signaling pathway (AID 743220; active = well fitted activation curve with a large enough effect in the signal ratio in the repeat runs, not every such curve was filed as active; the % refers to the signal ratio)
In short: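 FXR-UAS-bla HEK 293T cells carrying a UAS-driven beta-lactamase reporter were plated for 5 h at 37C/5% CO2, then exposed to DMSO-dissolved Tox21 10K compounds for 16 h at 37C. A LiveBLAzer B/G FRET substrate was loaded for 2 h at room temperature before fluorescence reading.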

[17] = qHTS assay to identify small molecule antagonists of the farnesoid-X-receptor (FXR) signaling pathway - cell viability counter screen (AID 743221; active = well fitted cell-killing curve with a large enough effect in the repeat runs, not every such curve was filed as active; note: nearly all actives have a fitted effect of over 50% in size)
In short: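 Quantitative HTS of the Tox21 10K library run in parallel with the beta-lactamase reporter read. HEK 293T cells carrying a UAS-driven bla reporter got compound and 50 uM CDCA (final) for 16 h; ATP-based luminescence followed.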

[18] = molecular target: Vitamin D3 receptor (Homo sapiens) (UniProt P11473); experiment: qHTS assay to identify small molecule agonists of the vitamin D receptor (VDR) signaling pathway (AID 743222; calls by dose curve)
In short: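 Agonist mode, beta-lactamase reporter: fluorescence from LiveBLAzer B/G FRET substrate (2 h, room temperature) read after 16 h compound treatment at 37 C of VDR-bla cells, which were pre-incubated 4 h after seeding.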

[19] = molecular target: Vitamin D3 receptor (Homo sapiens) (UniProt P11473); experiment: qHTS assay to identify small molecule antagonists of the vitamin D receptor (VDR) signaling pathway (AID 743223; active = well fitted inhibition curve with a large enough effect in the signal ratio in the repeat runs, not every such curve was filed as active; the % refers to the signal ratio)
In short: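 Fluorescence from LiveBLAzer B/G FRET substrate, read after 2 h at room temperature, reflects beta-lactamase reporter activity in VDR-bla cells treated 16 h at 37C with compounds and agonist 1alpha,25-dihydroxyvitamin D3 (3 nM final).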

[20] = qHTS assay to identify small molecule agonists of the vitamin D receptor (VDR) signaling pathway - cell viability counter screen (AID 743224); note: series mostly up to about 63 µM; nearly all actives have a fitted effect of over 50% in size
In short: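 Counter screen run in the same wells as the VDR-bla reporter assay: CellTiter-Glo luminescence, 30 min at room temperature, after 16 h compound treatment at 37C of cells pre-plated for 4 h.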

Peroxisome proliferator-activated receptor delta (Homo sapiens), sequence (Q03181 whole entry, looked up): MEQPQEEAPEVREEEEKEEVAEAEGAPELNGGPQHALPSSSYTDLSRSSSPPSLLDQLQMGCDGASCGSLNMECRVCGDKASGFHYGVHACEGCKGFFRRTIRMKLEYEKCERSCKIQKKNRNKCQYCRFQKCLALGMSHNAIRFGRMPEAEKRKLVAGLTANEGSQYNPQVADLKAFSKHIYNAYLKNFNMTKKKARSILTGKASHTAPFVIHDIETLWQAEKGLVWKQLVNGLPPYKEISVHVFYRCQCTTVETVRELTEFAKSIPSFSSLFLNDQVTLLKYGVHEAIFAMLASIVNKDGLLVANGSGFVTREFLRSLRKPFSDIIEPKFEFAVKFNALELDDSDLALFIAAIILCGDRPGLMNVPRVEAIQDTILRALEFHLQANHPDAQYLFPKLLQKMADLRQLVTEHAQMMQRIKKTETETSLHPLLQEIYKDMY
Peroxisome proliferator-activated receptor gamma (Homo sapiens), sequence (P37231 whole entry, looked up): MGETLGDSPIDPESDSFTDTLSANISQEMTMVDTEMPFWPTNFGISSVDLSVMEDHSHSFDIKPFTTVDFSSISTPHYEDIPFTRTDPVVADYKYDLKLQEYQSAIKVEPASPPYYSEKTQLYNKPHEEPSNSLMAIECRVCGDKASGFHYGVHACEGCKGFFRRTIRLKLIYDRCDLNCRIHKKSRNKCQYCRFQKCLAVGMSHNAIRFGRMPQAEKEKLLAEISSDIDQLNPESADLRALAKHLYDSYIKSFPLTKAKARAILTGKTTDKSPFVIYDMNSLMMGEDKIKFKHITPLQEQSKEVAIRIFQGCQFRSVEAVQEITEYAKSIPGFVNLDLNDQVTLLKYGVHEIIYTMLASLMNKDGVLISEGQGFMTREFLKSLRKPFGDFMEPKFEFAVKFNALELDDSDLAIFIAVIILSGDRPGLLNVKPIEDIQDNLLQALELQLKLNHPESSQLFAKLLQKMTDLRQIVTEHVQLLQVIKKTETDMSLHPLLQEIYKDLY
Bile acid receptor (Homo sapiens), sequence (Q96RI1 whole entry, looked up): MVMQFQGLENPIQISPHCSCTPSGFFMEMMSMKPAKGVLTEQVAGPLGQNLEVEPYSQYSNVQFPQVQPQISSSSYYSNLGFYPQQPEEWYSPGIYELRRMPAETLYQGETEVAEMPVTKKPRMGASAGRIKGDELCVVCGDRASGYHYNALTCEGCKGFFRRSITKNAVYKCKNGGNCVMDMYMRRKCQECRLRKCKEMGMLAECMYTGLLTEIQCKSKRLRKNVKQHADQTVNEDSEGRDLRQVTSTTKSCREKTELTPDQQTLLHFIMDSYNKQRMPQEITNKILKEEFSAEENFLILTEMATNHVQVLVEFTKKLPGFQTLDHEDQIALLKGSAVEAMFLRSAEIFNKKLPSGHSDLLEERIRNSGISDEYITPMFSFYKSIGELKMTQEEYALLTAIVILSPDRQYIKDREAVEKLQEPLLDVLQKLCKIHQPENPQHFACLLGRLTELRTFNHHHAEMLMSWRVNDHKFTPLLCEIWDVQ
Aryl hydrocarbon receptor (Homo sapiens), sequence (P35869 whole entry, looked up): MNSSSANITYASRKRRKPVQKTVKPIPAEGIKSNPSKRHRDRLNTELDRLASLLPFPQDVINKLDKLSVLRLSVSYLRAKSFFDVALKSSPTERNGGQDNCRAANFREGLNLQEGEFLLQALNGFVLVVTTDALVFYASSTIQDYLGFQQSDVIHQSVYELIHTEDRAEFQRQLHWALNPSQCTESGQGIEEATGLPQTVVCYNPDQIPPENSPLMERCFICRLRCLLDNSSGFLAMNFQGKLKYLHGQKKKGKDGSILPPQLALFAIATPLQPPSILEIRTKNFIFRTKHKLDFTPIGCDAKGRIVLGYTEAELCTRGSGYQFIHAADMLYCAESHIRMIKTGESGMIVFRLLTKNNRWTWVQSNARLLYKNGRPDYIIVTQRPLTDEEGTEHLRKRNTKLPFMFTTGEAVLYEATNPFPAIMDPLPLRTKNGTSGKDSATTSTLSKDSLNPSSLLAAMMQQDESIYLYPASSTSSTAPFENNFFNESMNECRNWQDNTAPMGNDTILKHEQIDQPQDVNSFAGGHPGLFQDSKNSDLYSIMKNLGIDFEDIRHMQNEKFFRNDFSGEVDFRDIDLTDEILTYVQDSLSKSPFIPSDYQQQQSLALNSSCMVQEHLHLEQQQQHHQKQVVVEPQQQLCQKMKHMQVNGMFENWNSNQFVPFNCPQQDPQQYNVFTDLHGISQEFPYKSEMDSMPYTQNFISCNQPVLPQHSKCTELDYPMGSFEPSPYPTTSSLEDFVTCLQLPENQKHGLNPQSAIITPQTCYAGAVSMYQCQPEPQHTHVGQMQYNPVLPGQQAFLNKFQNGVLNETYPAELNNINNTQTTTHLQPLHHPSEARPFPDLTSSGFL
Vitamin D3 receptor (Homo sapiens), sequence (P11473 whole entry, looked up): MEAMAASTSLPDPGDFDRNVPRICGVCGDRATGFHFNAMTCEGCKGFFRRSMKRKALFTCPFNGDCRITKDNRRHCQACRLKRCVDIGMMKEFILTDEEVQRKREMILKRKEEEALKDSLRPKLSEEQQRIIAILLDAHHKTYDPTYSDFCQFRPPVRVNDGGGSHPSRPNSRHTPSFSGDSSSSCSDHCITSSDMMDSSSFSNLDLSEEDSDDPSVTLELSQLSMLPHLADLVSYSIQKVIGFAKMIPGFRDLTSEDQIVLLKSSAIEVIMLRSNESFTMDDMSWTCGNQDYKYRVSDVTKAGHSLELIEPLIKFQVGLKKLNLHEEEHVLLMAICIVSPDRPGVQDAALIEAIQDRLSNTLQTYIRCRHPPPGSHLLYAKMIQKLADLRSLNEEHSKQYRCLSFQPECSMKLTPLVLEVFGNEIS

| SMILES | Potency [1] | Potency [2] | Potency [3] | Potency [4] | Potency [5] | Potency [6] | Potency [7] | Potency [8] | Potency [9] | Potency [10] | outcome [11] | Potency [12] | Potency [13] | Potency [14] | Potency [15] | outcome [16] | Potency [17] | outcome [18] | Potency [19] | Potency [20] |
| --- | --- | --- | --- | --- | --- | --- | --- | --- | --- | --- | --- | --- | --- | --- | --- | --- | --- | --- | --- | --- |
| CCOP(=O)(O)C(N)=O | inactive | inactive | inactive | inactive | inactive | inactive | inactive | inactive | inactive | inactive | inactive | inactive | inactive | inactive | inactive | inactive | inactive | inactive | inactive | inactive |
| CCCC[N+]1(C)[C@@H]2CC(OC(=O)[C@H](CO)c3ccccc3)C[C@H]1[C@@H]1O[C@@H]12 (some centres not stated) | inactive | inactive | inactive | inactive | inactive | inactive | inactive | inactive | inactive | inactive | inactive | inactive | inactive | inactive | inactive | inactive | inactive | – | – | inactive |
| O=[N+]([O-])O[C@H]1CO[C@H]2[C@@H]1OC[C@H]2O[N+](=O)[O-] | inactive | inactive | inactive | inactive | inactive | – | inactive | inactive | inactive | inactive | inactive | inactive | inactive | inactive | inactive | – | inactive | inactive | inactive | inactive |
| CCNC(=O)NC(=O)/C(C#N)=N/OC | inactive | inactive | inactive | inactive | – | inactive | inactive | inactive | inactive | inactive | inactive | inactive | inactive | inactive | inactive | inactive | – | inactive | – | inactive |
| C[N+]1(CCC(C(N)=O)(c2ccccc2)c2ccccc2)CCCCC1 | inactive | inactive | inactive | inactive | – | inactive | inactive | inactive | inactive | inactive | inactive | – | inactive | inactive | inactive | inactive | inactive | – | – | – |
| CCCC(C)(COC(N)=O)COC(=O)NC(C)C (configuration not stated) | inactive | inactive | inactive | inactive | inactive | – | – | inactive | inactive | – | – | inactive | – | – | inactive | – | inactive | inactive | inactive | inactive |
| Nc1ccc2c(c1)Cc1ccccc1-2 | 68.2 µM (active) | inactive | inactive | inactive | inactive | – | inactive | inactive | inactive | – | inactive | inactive | inactive | – | inactive | – | inactive | inactive | inactive | inactive |
| CCCCC(CC)CO[N+](=O)[O-] (configuration not stated) | inactive | inactive | inactive | inactive | inactive | – | inactive | – | inactive | inactive | inactive | inactive | inactive | – | inactive | – | inactive | inactive | – | – |
| OCC1CO1 (configuration not stated) | inactive | inactive | inactive | inactive | inactive | – | – | inactive | inactive | – | inactive | inactive | inactive | inactive | inactive | inactive | inactive | inactive | inactive | inactive |
| CC(C)(C)N(NC(=O)c1ccc(Cl)cc1)C(=O)c1ccccc1 | inactive | 17.1 µM (active) | inactive | inactive | inactive | – | inactive | inactive | inactive | inactive | inactive | inactive | inactive | inactive | inactive | – | inactive | inactive | inactive | inactive |
| CCCC1CCCCN1 (configuration not stated) | inactive | inactive | inactive | inactive | – | inactive | inactive | – | inactive | – | inactive | inactive | inactive | – | inactive | – | inactive | – | – | – |
| CC(C)c1ccc(OP(=O)(Oc2ccc(C(C)C)cc2)Oc2ccc(C(C)C)cc2)cc1 | inactive | inactive | inactive | 38.9 µM (active) | inactive | – | inactive | inactive | inactive | 27.7 µM (active) and 43.7 µM (active) and 27.5 µM (active) | – | 4.89 µM (active) | – | 22 µM (active) | – | inactive | – | inactive | inactive | inactive |
| OCCCl | inactive | inactive | inactive | inactive | – | inactive | – | inactive | inactive | inactive | inactive | inactive | – | inactive | inactive | inactive | inactive | inactive | inactive | – |
| N#CC1(N=NC2(C#N)CCCCC2)CCCCC1 | inactive | inactive | inactive | inactive | inactive | – | – | inactive | inactive | inactive | – | inactive | – | – | inactive | – | inactive | – | inactive | inactive |
| C1CS1 | inactive | inactive | inactive | inactive | inactive | – | inactive | inactive | inactive | – | inactive | inactive | inactive | – | inactive | – | inactive | – | – | inactive |
| CON(C)C(=O)Nc1ccc(Cl)cc1 | 27.3 µM (active) | inactive | inactive | inactive | – | inactive | inactive | inactive | inactive | inactive | inactive | inactive | inactive | inactive | inactive | inactive | inactive | inactive | inactive | inactive |
| NC(=O)CF | inactive | inactive | inactive | inactive | – | inactive | inactive | – | inactive | inactive | – | inactive | – | – | inactive | – | inactive | inactive | – | – |
